Test results reported in PubChem BioAssay (NCI).
The panel holds about 79,000 compounds, 15% with a hit somewhere; the sample as a whole holds those more often. The source made the active and inactive calls. No stated cut-off is given here; in the data, active means growth inhibition above about 70%; inactive means the rest.

Experiments:
[1] = NCI Yeast Anticancer Drug Screen. Data for the rad52 strain (AID 147);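 further: 0% = growth of vehicle-treated control cultures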; conditions: S. cerevisiae rad52 mutant growth inhibition, active compounds read high
How it was run: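 DNA repair-defective yeast; compound exposure; growth scored against vehicle controls.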

[2] = NCI Yeast Anticancer Drug Screen. Data for the wt1 strain (AID 149);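 further: 0% = growth of vehicle-treated wt1 cultures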; conditions: S. cerevisiae wt1 strain (SPY 50644) growth inhibition, active compounds read high
How it was run: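 Growth inhibition read against vehicle controls after compound exposure of the wt1 yeast strain.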

[3] = NCI Yeast Anticancer Drug Screen. Data for the rad50EPP+ strain (AID 151);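 further: 0% = growth of vehicle-treated control cultures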; conditions: S. cerevisiae rad50 mutant strain, active compounds read high
How it was run: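 rad50EPP+ yeast treated with test compounds. Readout: growth vs vehicle control.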

[4] = NCI Yeast Anticancer Drug Screen. Data for the mgt1 strain (AID 153); conditions: S. cerevisiae mgt1 mutant growth inhibition, active compounds read high
How it was run: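 Growth inhibition relative to vehicle controls was scored for the mgt1 yeast strain after compound exposure.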

[5] = NCI Yeast Anticancer Drug Screen. Data for the rad50 strain (AID 155);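 further: 0% = growth of vehicle-only cultures of the same strain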; conditions: S. cerevisiae rad50 strain growth inhibition, active compounds read high
How it was run: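 Readout: growth inhibition relative to vehicle-treated cultures. Compound exposure was carried out in a genetically defined yeast strain deficient in DNA damage repair.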

[6] = NCI Yeast Anticancer Drug Screen. Data for the mec2-1 strain (AID 157); conditions: S. cerevisiae mec2-1 strain, active compounds read high
How it was run: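 Growth inhibition is read against vehicle-treated controls after compound exposure of the mec2-1 yeast strain, which is defective in DNA damage repair or cell cycle control.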

[7] = NCI Yeast Anticancer Drug Screen. Data for the rad14 strain (AID 159);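 further: 0% = growth of vehicle-treated control cultures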; conditions: S. cerevisiae rad14 strain growth inhibition, active compounds read high
How it was run: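 Growth inhibition vs vehicle controls; genetically altered yeast strain (DNA damage repair defect) treated with test compounds.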

[8] = NCI Yeast Anticancer Drug Screen. Data for the sgs1 mgt1 strain (AID 161);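 further: 0% = growth of cultures given vehicle only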; conditions: S. cerevisiae sgs1 mgt1 strain, active compounds read high
How it was run: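 Growth of a repair-deficient yeast mutant was monitored after compound treatment and expressed as inhibition relative to vehicle-treated cultures.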

[9] = NCI Yeast Anticancer Drug Screen. Data for the cln2 rad14 strain (AID 165);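 further: 0% = growth equal to vehicle treated cultures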; conditions: S. cerevisiae cln2 rad14 strain, active compounds read high
How it was run: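 Growth inhibition, relative to vehicle-treated controls, is the read-out. The test organism is a yeast strain with defined genetic alterations, cln2 rad14.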

[10] = NCI Yeast Anticancer Drug Screen. Data for the bub3 strain (AID 167); conditions: S. cerevisiae bub3 mutant strain, active compounds read high
How it was run: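 Readout: yeast growth inhibition, expressed relative to vehicle-only wells. The test organism is a mutant strain from a panel with lesions in DNA repair or checkpoint genes.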

[11] = NCI Yeast Anticancer Drug Screen. Data for the wt2 strain (AID 169);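 further: 0% = growth of vehicle-treated yeast cultures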; conditions: S. cerevisiae wt2 strain growth inhibition, active compounds read high
How it was run: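 Compound exposure of yeast; growth compared with vehicle controls; inhibition reported.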

[12] = NCI Yeast Anticancer Drug Screen. Data for the mlh1 strain (AID 171);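 further: 0% = growth of vehicle-treated control cultures of the same strain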; conditions: S. cerevisiae mlh1 strain growth inhibition, active compounds read high
How it was run: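 Compounds are applied to a genetically altered yeast strain, and its growth is compared with that of vehicle-treated cultures to give percent inhibition.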

[13] = NCI Yeast Anticancer Drug Screen. Data for the sgs1 strain (AID 173);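 further: 0% = growth of vehicle-only control cultures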; conditions: S. cerevisiae sgs1 mutant, active compounds read high
How it was run: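 Compounds applied to genetically altered yeast; growth compared with vehicle-treated cultures to give % inhibition.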

[14] = NCI Yeast Anticancer Drug Screen. Data for the mlh1 rad18 strain (AID 175); conditions: S. cerevisiae mlh1 rad18 strain growth inhibition, active compounds read high
How it was run: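 Cells of a genetically altered yeast strain, deficient in DNA damage repair, were treated with compound. Their growth was then compared with that of vehicle-treated cultures to give inhibition.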

[15] = NCI Yeast Anticancer Drug Screen. Data for the rad18 strain (AID 177); conditions: S. cerevisiae rad18 mutant growth inhibition, active compounds read high
How it was run: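 Compounds are applied to a repair-deficient yeast strain, and growth is compared with that of vehicle-treated cultures to give percent inhibition.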

[16] = at 5.0 µM (retest, dose inferred, filed as 0.5)
[17] = at 50.0 µM (retest, dose inferred, filed as 5.0)

Measured: growth inhibition

Cc1csc(=S)n1OC(=O)NC1CCCCC1
active: [1]; at 11.0 µM 99% | [1]; at 33.0 µM 99% | [1]; at 100.0 µM 99% | [2]; at 3.7 µM 97% | [2]; at 11.0 µM 99% | [2]; at 33.0 µM 100% | [2]; at 100.0 µM 99% | [3]; at 3.7 µM 99% | [3]; at 11.0 µM 99% | [3]; at 33.0 µM 99% | [3]; at 100.0 µM 99% | [4]; at 3.7 µM 99% | [4]; at 11.0 µM 100% | [4]; at 33.0 µM 100% | [4]; at 100.0 µM 99% | [5]; at 3.7 µM 98% | [5]; [16] 94% | [5]; at 11.0 µM 99% | [5]; at 33.0 µM 98% | [5]; [17] 98% | [5]; at 50.0 µM 92.5% | [5]; at 100.0 µM 98% | [6]; at 3.7 µM 93% | [6]; at 11.0 µM 99% | [6]; at 33.0 µM 93% | [6]; [17] 99% | [6]; at 50.0 µM 94.2% | [6]; at 100.0 µM 95% | [7]; at 3.7 µM 96% | [7]; at 11.0 µM 99% | [7]; at 33.0 µM 99% | [7]; at 100.0 µM 98% | [8]; [17] 96% | [8]; at 50.0 µM 93.5% | [9]; [16] 83% | [9]; [17] 98% | [9]; at 50.0 µM 92.2% | [10]; at 3.7 µM 99% | [10]; [16] 99% | [10]; at 11.0 µM 99% | [10]; at 33.0 µM 100% | [10]; [17] 97% | [10]; at 50.0 µM 91.8% | [10]; at 100.0 µM 99% | [11]; at 3.7 µM 97% | [11]; at 11.0 µM 99% | [11]; at 33.0 µM 99% | [11]; at 100.0 µM 99% | [12]; at 3.7 µM 99% | [12]; at 11.0 µM 100% | [12]; at 33.0 µM 99% | [12]; at 100.0 µM 98% | [13]; at 3.7 µM 98% | [13]; at 11.0 µM 99% | [13]; at 33.0 µM 100% | [13]; at 100.0 µM 99% | [14]; [16] 97% | [14]; [17] 98% | [14]; at 50.0 µM 92.1% | [15]; at 3.7 µM 94% | [15]; at 11.0 µM 98% | [15]; at 33.0 µM 98% | [15]; at 100.0 µM 98%
inactive: [1]; at 1.2 µM -54% | [1]; at 3.7 µM 63% | [2]; at 1.2 µM -5% | [3]; at 1.2 µM -23% | [4]; at 1.2 µM 18% | [5]; at 1.2 µM -2% | [6]; at 1.2 µM -11% | [6]; [16] -3% | [7]; at 1.2 µM -8% | [8]; [16] 32% | [10]; at 1.2 µM 3% | [11]; at 1.2 µM -23% | [12]; at 1.2 µM 8% | [13]; at 1.2 µM -42% | [15]; at 1.2 µM -11%
